# According to the supplement of paper PMC11219838:
# Unmarked numbers belong to inactive results.
# Tested on: Caenorhabditis elegans L1 (N2)
# Assay: survival and reproduction score of C. elegans L1 (0: 0-10 living worms, 1: 11-20, 2: 21-50, 3: >50, 4: overgrown) (score 0-4); higher = more worms, less nematicidal, active = 1 or less; extreme values may be limits of the assay
# Conditions: 60 µM; 6 days; temperature: 20 °C
# How it was run: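 Worm survival and reproduction were recorded as an ordinal score of living worms per well, read under a dissection microscope. Each 96-well well held about 20 synchronized C. elegans N2 L1s with E. coli HB101 in liquid NGM and compound at 60 µM final (0.6% v/v DMSO), sealed and shaken at 200 rpm, 20 °C, for 6 days. Scores ranged from 0 (0–10 worms) to 4 (overgrown, starved) and were the mean of two biological replicates.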
row,Structure (SMILES),survival and reproduction score
1,Cc1cc(NC(=O)CSc2nnc(-c3ccc(Cl)cc3Cl)o2)no1,4
2,CCOc1ccccc1-c1nc(-c2cccc(C)c2)no1,4
3,Cc1cc(OCc2nc(-c3ccncc3)no2)ccc1Br,4
4,COc1cccc(-c2nc(-c3ccc(C)cc3)no2)c1,0 (active)
5,Cc1cc(OCc2nc(-c3ccccc3)no2)ccc1Cl,4
6,Cc1ccc(NC(=O)CSc2nnc(-c3ccco3)o2)cc1Br,4
7,CCOc1ccccc1-c1nc(-c2ccc(F)cc2)no1,4
8,Cc1ccccc1OCc1nc(-c2ccc(F)cc2)no1,4
9,COc1cccc(-c2nc(-c3ccccc3)no2)c1,1.5
10,Cc1ccc(C)c(-c2nc(-c3cccnc3)no2)c1,0 (active)
11,Cc1cccc(-c2noc(-c3ccc(C)c(Cl)c3)n2)c1,4
12,N#Cc1ccc(CSc2nnc(-c3ccccc3)o2)cc1,4
13,COc1nc(-c2ccccc2)ccc1-c1noc(C(C)C)n1,4
14,CC(C)c1ccc(OCc2nc(-c3ccccn3)no2)cc1,4
15,O=C(CSc1nnc(-c2ccccc2)o1)OCc1ccccc1,4
16,COc1nc(C)ccc1-c1noc(-c2ccccc2C)n1,4
17,COc1ccccc1-c1nnc(SCC(=O)Nc2nc(C)cs2)o1,4
18,Cc1csc(NC(=O)CSc2nnc(-c3ccccc3Cl)o2)n1,4
19,COc1ccc(CCC(=O)Nc2ccc(-c3noc(-c4ccc(F)cc4)n3)cc2)cc1,4
20,COc1cccc(-c2nc(-c3ccc(F)cc3)no2)c1,4
